Screens: PubChem BioAssay, National Center for Advancing Translational Sciences (NCATS)
This is a sample that favours compounds with a hit; in the whole collection about 6.5% have one here.
HT1080 IDH1KD tx – HT-1080 IDH1 knockdown cell toxicity (counter line) | 360,000 compounds, 2% hits | Potency, µM (highest dose often 46.1 µM), inactives show at the top dose activity, negative = toxicity, hits mostly cytotoxic | AID 686971 | HT-1080 IDH1 knockdown viability, ATP luminescence, 48 h;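 further: potency means the concentration at half of the fitted maximal effect; 0% = DMSO wells and -100% = cell-free medium wells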
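CellTiter-Glo luminescence after 48 h compound exposure at 37 degrees C of IDH1-knockdown HT-1080 cells in 5% FBS RPMI. %Activity scaled between DMSO wells and cell-free media wells, with curves fitted and assigned curve classes.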
HepG2 tox-1 – counter-screen for TGF-b inhibitors: cytotoxicity in HepG2 cells. 410,000 compounds, 0.76% hits. Potency, µM (titrated, usually from 46.1 µM), without a hit: at the top dose activity change, negative = cytotoxicity, actives largely listed as cytotoxic. HepG2 CAGA-GFP viability, ATP luminescence, 18 h; further: potency means the concentration at half of the fitted maximal effect
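CellTiter-Glo luminescence gave cytotoxicity after 18 hours at 37 degrees C. The cells were HepG2 CAGA-GFP in 1% FBS DMEM, stimulated with 500 pg/mL TGF-beta after compound addition. %Activity was normalised to no-cell wells (complete cell-killing) and DMSO (no toxicity), and curves were fitted and classified.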
HT1080NT lethal – kills 2HG-producing HT-1080-NT fibrosarcoma cells. HT-1080-NT fibrosarcoma viability, CellTiter-Glo ATP luminescence, 48 h. Potency, µM (top dose mostly 46.1 µM), without a hit: top-dose activity, negative = less viability, hits mostly cytotoxic. 360,000 compounds, 1.6% hits. AID 686970;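 further: NT is the 2HG producing partner of a matched IDH1 knockdown line; potency means the concentration at half of the fitted maximal effect; 0% = DMSO-treated cells and -100% = media-only wells without cells; nearly all actives have a fitted effect of over 55% in size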
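HT-1080-NT; 750 cells/well; 5% FBS RPMI; 48 h compound, 37 degrees C; CellTiter-Glo luminescence; curve fitting and curve-class assignment.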
Giardia killer – Giardia lamblia killing; Giardia lamblia trophozoite viability; activity change, % at 7.66 µM, hits read low; 340,000 compounds, 0.15% hits; AID 540267; in the data active means activity change below about -80%; inconclusive means between about -30% and that limit;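 further: parasites exposed to compound for two days anaerobically before the ATP read; on the % scale 0 is the no-effect control and ±100 the full control effect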
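Killing of trophozoites was scored by loss of ATP luminescence after a 48 hrs anaerobic exposure to compounds at 37 deg C, using 100 cells per well.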
IL1B secr inh – inflammasome signaling inhibition, IL-1 beta readout | 360,000 compounds, 4.7% hits | activity change, % at 57.5 µM | AID 743279 | THP-1 LPS/ATP IL-1B secretion, AlphaLISA, 16 h; active compounds read low; in the data active means activity change below about -50%; inconclusive means mostly about -30% to -49%; further: on the % scale 0 is the no-effect control and ±100 the full control effect
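THP-1 cells pretreated 1 hr with compounds (up to 57.5 uM final), then stimulated with LPS (250 ng/mL final) plus ATP (1.25 mM final); secreted IL-1B measured by AlphaLISA after 16 hr, decreased signal indicating inhibition.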
TGFb inhibitor – inhibitors of TGF-b signaling; HepG2 CAGA-GFP TGF-b/SMAD3 reporter, GFP fluorescence, 18 h; TGF-beta stimulated, 500 pg/mL final; Potency, µM (series often up to 46.1 µM), for inactives: at the highest dose activity, negative = inhibition, actives largely listed as inhibitors; 410,000 compounds, 1.2% hits; AID 588855; further: potency means the concentration at half of the fitted maximal effect; on the % scale 0 is the no-effect control and ±100 the full control effect; nearly all actives have a fitted effect of over 65% in size
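Inhibition of TGF-beta-driven CAGA-GFP reporter expression in HEPG2 cells is measured by cellular GFP fluorescence after 18 h stimulation with 500 pg/mL recombinant TGF-beta in 1% FBS medium at 37 degrees C.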
TGFb CAGA inh – confirmation of TGF-b signaling inhibitors in HepG2 reporter cells; Potency, µM (highest dose often 46.1 µM), for inactives: top-dose activity, negative = inhibition, actives largely listed as inhibitors; HepG2 CAGA-GFP TGF-b reporter, GFP fluorescence, 18 h; cells stimulated with TGF-beta, 500 pg/mL; shares compounds with TGFb inhibitor; 1,600 compounds, 63% hits; further: potency means the concentration at half of the fitted maximal effect; on the % scale 0 is the no-effect control and ±100 the full control effect; nearly all actives have a fitted effect of over 65% in size
HepG2 tox-2 – HepG2 cytotoxicity, TGF-b inhibitor counterscreen. AID 720535. Potency, µM (doses to about 46.1 µM), for inactives: top-dose activity, negative = cytotoxicity, most hits filed as inhibitors. 1,600 compounds, 27% hits. shares compounds with TGFb inhibitor. HepG2 CAGA-GFP viability, ATP luminescence, 18 h; cells stimulated with TGF-beta, 500 pg/mL; further: potency means the concentration at half of the fitted maximal effect; on the % scale 0 is the no-effect control and ±100 the full control effect; nearly all actives have a fitted effect of over 70% in size
CCL64 TGFb inh – TGF-b inhibition, CCL64 orthogonal assay; shares compounds with TGFb inhibitor; 1,600 compounds, 41% hits; CCL64 CAGA-GFP reporter, TGF-b stimulated, GFP fluorescence, 18 h; Potency, µM (titrated, usually from 46.1 µM), for the others: at the top dose activity, negative = inhibition, actives largely listed as inhibitors; AID 720536; further: potency means the concentration at half of the fitted maximal effect; nearly all actives have a fitted effect of over 65% in size
COP TGFb inh – validation of TGF-b inhibitors in HepG2 COP promoter reporter. shares compounds with TGFb inhibitor. HepG2 COP-GFP TGF-b reporter, GFP fluorescence, 18 h; cells stimulated by added recombinant TGF-beta. Potency, µM (titrated, usually from 46.1 µM), without a hit: at the top dose activity, negative = inhibition, most hits filed as inhibitors. 1,600 compounds, 3% hits. AID 720537; further: potency means the concentration at half of the fitted maximal effect; nearly all actives have a fitted effect of over 70% in size
The depositor's hits bear a star; ? = inconclusive; / = not tested or not shown. Unless noted, the call rests on the fitted dose curve; in most records, active means well fitted curve in the direction sought with a large enough effect; inconclusive means small, poorly fitted or top-dose-only effect, or another doubt; inactive means no such curve, though single readings can be large; an effect the other way counts as inactive or inconclusive.

SMILES	HT1080 IDH1KD tx	HepG2 tox-1	HT1080NT lethal	Giardia killer	IL1B secr inh	TGFb inhibitor	TGFb CAGA inh	HepG2 tox-2	CCL64 TGFb inh	COP TGFb inh
Cc1ccc(-c2csc(NC(=O)CCNC(=O)c3ccc(Cl)cc3)n2)cc1	-0.7%	-63.9%	-7.2%	-14.8	7.3	?	-17.2%	2.2%	?	4.9%
CCc1nc2c(OCc3cc(Cl)cc(Cl)c3)cccn2c1N(C)C(=O)c1ccc(OC)cc1	?	-30.8%	?	/	?	3.98µM*	?	?	?	48.6%
CN(C)CCC(=O)C(Cc1ccccc1)c1ccccc1 (stereo unspecified)	?	20µM*	-39.2%	-17.8	-99.1*	7.94µM*	4.11µM*	14.6µM*	10.3µM*	?
COc1ccc(OCCC(=O)OCC(=O)NC2CCCCC2)cc1	-6.6%	-14.5%	-2.7%	10.1	-11.7	-12.3%	/	/	/	/
CCOC(=O)C1CCN(C(=O)c2c(C)oc3c2C(=O)c2ccccc2C3=O)CC1	-14.7%	2.82µM*	-5.9%	?	-75.7*	4.47µM*	2.06µM*	5.17µM*	7.31µM*	5.8µM*
Cc1ccc(Cl)cc1N1CCN(S(=O)(=O)c2cnc[nH]2)CC1	-6.3%	-2.8%	4.5%	6.0	-3.3	5.9%	/	/	/	/
Cc1cccc(/C=N/n2c(COc3ccccc3)n[nH]c2=S)c1	8.5%	-45.6%	8.6%	-20.8	25.2	-27.5%	/	/	/	/
Cc1cc(C)nc(S/C=C/C(=O)c2ccccc2F)n1	2.91µM*	-7.4%	3.66µM*	-4.3	?	3.55µM*	1.84µM*	20.6µM*	6.51µM*	?
FC(F)(F)c1nc2ccccc2n2c(-c3ccc(Cl)cc3)nnc12	4.61µM*	-31.6%	5.8µM*	3.3	?	4.47µM*	5.17µM*	?	11.7%	66.5%
CCN(Cc1ccccc1)C(=O)CSc1n[nH]c(N)n1	5.3%	6.1%	0.5%	19.2	3.3	5.0%	/	/	/	/
COc1ccc(C(=O)On2c(-c3ccc(Br)cc3)nc3ccccc3c2=O)cc1	?	-18.0%	?	1.5	?	12.6µM*	11.6µM*	20.6µM*	20.6µM*	11.7%
O=C(O)c1ccc(S(=O)(=O)c2ccc([N+](=O)[O-])cc2[N+](=O)[O-])cc1	-7.4%	-7.1%	-4.3%	0.4	16.1	-12.3%	/	/	/	/
CCOc1ccccc1NC1=C(Cl)C(=O)N(Cc2ccccc2)C1=O	?	-20.2%	?	-1.0	-4.8	-0.7%	/	/	/	/
COc1cc(/C=N/NC(=O)c2ccccn2)cc2c1OCO2	17.6%	-14.4%	21.7%	-10.0	15.5	1.5%	/	/	/	/
CN(Cc1ccccc1)C(=O)c1[nH]cnc1C(=O)Nc1cccc(Cl)c1	-1.3%	-18.7%	2.2%	17.0	-12.5	?	?	?	-7.7%	-1.0%
Cc1cc(C)n(-c2nc(SCC(=O)O)c3c4c(sc3n2)COC(C)(C)C4)n1	-18.8%	-5.6%	-2.1%	22.6	54.1	-11.5%	/	/	/	/
O=S(=O)(CC(CN1CCCCC1)N1CCCCC1)c1ccccc1 (stereo unspecified)	?	17.8µM*	?	6.3	-96.7*	10µM*	13µM*	18.4µM*	4.61µM*	?
O=C(NCc1ccccc1)C(=O)NCC1CCCN1S(=O)(=O)c1cccs1 (stereo unspecified)	8.4%	-4.5%	7.6%	14.5	-1.2	1.0%	/	/	/	/
CSCCC(NS(=O)(=O)c1cccc(C(F)(F)F)c1)C(=O)Nc1ccccc1N1CCCC1 (stereo unspecified)	-3.5%	-26.7%	1.6%	8.0	-6.8	14.1µM*	16.4µM*	-7.4%	16.4µM*	-1.2%
Cc1nc2ccc(S(=O)(=O)NCC(=O)Nc3cccc(F)c3)cc2s1	4.2%	-1.8%	3.1%	-22.8	22.9	?	-8.0%	5.9%	-8.8%	-1.4%
CC1(C(=O)NCc2cccc3ccccc23)CCN1C(=O)C1(c2ccccc2)CCCC1 (stereo unspecified)	?	-6.3%	?	/	-51.6*	12.6µM*	13µM*	?	?	44.8%
CC(C)(C)C(=O)Nc1cccc(S(=O)(=O)NC2=NCCC2)c1	-0.1%	72.6%	5.4%	-1.2	1.1	14.2%	/	/	/	/
COC(=O)c1ccc(C)c(NS(=O)(=O)c2ccc(OC)cc2)c1	?	-2.8%	?	9.6	-0.1	?	?	-0.8%	?	-6.7%
CCC(=O)Nc1ccc(S(=O)(=O)NCc2ccc3c(c2)CCN3C(=O)c2ccc(C)cc2)cc1	/	-26.9%	/	/	/	?	/	/	/	/
C=C(C)COc1ccc(-c2[nH]ncc2-c2ccc(OC)cc2)c(O)c1	-10.3%	-122.1%	-14.6%	0.0	-7.0	8.91µM*	?	?	23.1µM*	?
CCOC(=O)C1=CCN(S(=O)(=O)c2ccc(C)cc2)C1c1cccc(Cl)c1 (stereo unspecified)	?	-32.2%	-29.3%	/	-29.9	10µM*	23.1µM*	-6.9%	0.0%	-8.3%
COc1ccc(N(C(=O)CCl)C(C(=O)NC2CCCCC2)c2cccnc2)cc1 (stereo unspecified)	5.8µM*	11.2µM*	7.31µM*	5.5	-101.9*	8.91µM*	7.31µM*	11.6µM*	9.2µM*	?
C/C(=N\Nc1nc(-c2ccccc2O)nc2ccccc12)c1ccccc1	1.6%	-11.1%	14.1%	-19.6	30.9	-11.6%	/	/	/	/
